# In the library only some 3.7% were active in any assay of this set; here they are far more common.
# VDR inh – Inhibitors of the vitamin D receptor (VDR): qHTS; Vitamin D3 receptor (Homo sapiens), P11473; VDR-SRC2-3 peptide fluorescence polarization, 2 h; Potency, µM, for inactives: max response, negative = inhibition, hits mostly inhibitors; 400,000 compounds, 0.93% hits; note: potency is the fitted concentration of half-maximal effect; % is set by controls: 0 for no effect and ±100 for the full control effect
# Target sequence (P11473 whole entry, looked up): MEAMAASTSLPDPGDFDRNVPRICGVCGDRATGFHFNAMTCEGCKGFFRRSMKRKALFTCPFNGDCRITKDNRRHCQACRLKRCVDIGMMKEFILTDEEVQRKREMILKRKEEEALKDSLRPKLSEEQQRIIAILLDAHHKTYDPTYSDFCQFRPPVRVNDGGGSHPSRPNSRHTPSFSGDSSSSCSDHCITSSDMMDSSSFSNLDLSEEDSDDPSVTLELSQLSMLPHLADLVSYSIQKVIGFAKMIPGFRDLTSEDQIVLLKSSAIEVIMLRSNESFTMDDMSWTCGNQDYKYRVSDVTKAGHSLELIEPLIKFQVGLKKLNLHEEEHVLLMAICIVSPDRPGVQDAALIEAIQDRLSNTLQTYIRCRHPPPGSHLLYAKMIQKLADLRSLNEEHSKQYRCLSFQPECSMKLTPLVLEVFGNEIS
#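 VDR–SRC2-3 interaction, FP format. Cmpds 23 nl via pintool, brief spin, 2 h ambient incubation.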
# PLK1 PBD block – qHTS for Inhibitors of PLK1-PDB (polo-like kinase 1 - polo-box domain): Primary Screen; 360,000 compounds, 2.8% hits; AID 720504, 2013; Plk1 PBD binding of FITC phosphopeptide, fluorescence polarization; Potency, µM, for the others: max response, negative = inhibition, hits mostly inhibitors; Serine/threonine-protein kinase PLK1 (Homo sapiens), P53350; note: potency is the fitted concentration of half-maximal effect; series mostly up to about 57 µM; % is set by controls: 0 for no effect and ±100 for the full control effect; nearly all actives have a fitted effect of over 65% in size
# PI5P4K alpha inh – qHTS for Inhibitors of phosphatidylinositol 5-phosphate 4-kinase (PI5P4K); Phosphatidylinositol 5-phosphate 4-kinase type-2 alpha (Homo sapiens), P48426; PI5P4Kalpha enzyme, ADP-Glo luminescence, 60 min; hits give low values; max response, %; 330,000 compounds, 1.2% hits; AID 652105, 2013; active = max response of -50% or lower; inconclusive = between -30% and -50%; inactive = -30% or higher; note: value at the top dose of about 77 µM; % is set by controls: 0 for no effect and ±100 for the full control effect
#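 Single end-point luminescence (ADP-Glo) quantified ADP from PI5P4Kalpha turnover; ATP 5 microM final, 1 h at RT, 0.1% CHAPS and 0.28 mM EGTA in HEPES pH 7.4.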
# TCR act – Activators of T cell receptors: qHTS campaign; AID 504894, 2011; Potency, µM (top dose mostly 9.22 µM), for the others: at the top dose activation of IL-2 secretion, most hits filed as activators; primary human leukocytes, anti-CD3, IL-2 HTRF, 48 h; 330,000 tested, under 10 active; note: % of control where 0% means no effect
#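 Using a-CD3 beads without co-stimulation, primary human leukocytes were exposed to compounds for 48 hr. An HTRF IL-2 kit measured the cytokine, with europium-to-d2 energy transfer producing emission at 665nm upon 320nm excitation.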
# WRN inhibitor – qHTS for Inhibitors of WRN Helicase; Bifunctional 3'-5' exonuclease/ATP-dependent helicase WRN (Homo sapiens), Q14191; WRN helicase unwinding, fluorescent forked duplex, kinetic; Potency, µM (doses to about 114 µM), without a hit: at the top dose activity change, negative = inhibition, actives largely listed as inhibitors; 360,000 compounds, 0.46% hits; AID 651768, 2012; note: potency is the fitted concentration of half-maximal effect; % is set by controls: 0 for no effect and ±100 for the full control effect; nearly all actives have a fitted effect of over 55% in size
#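 Primary qHTS, 1536-well format. 20 nM WRN + compound, 15 min RT; start with 100 nM forked fluorophore/quencher duplex, 2 mM ATP (final); kinetic read ex 525/em 598 nm.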
# FEN1 inhibitor – qHTS Assay for the Inhibitors of Human Flap endonuclease 1 (FEN1); P39748; Recombinant FEN1 flap cleavage, fluorescence, 15 min; Potency, µM (series often up to 114 µM), for inactives: at the top dose activity change, negative = inhibition, hits mostly inhibitors; 390,000 compounds, 0.35% hits; note: potency is the fitted concentration of half-maximal effect; % is set by controls: 0 for no effect and ±100 for the full control effect; nearly all actives have a fitted effect of over 65% in size
#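 Concentration–response screening of FEN1 (10 nM): 15 min compound preincubation at room temperature, reaction started with 50 nM substrate and read at 0 and 15 min. Corrected, normalized data were fitted by a four-parameter Hill equation.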
# The depositor's hits bear a star; ? = inconclusive; · = no result shown; [ ] = remark or other dose. Unless noted, calls come from the whole dose curve; as a rule, active = well fitted curve in the direction sought with a large enough effect; inconclusive = small, poorly fitted or top-dose-only effect, or another doubt; inactive = no such curve, though single readings can be large; an effect the other way counts as inactive or inconclusive.
SMILES,VDR inh,PLK1 PBD block,PI5P4K alpha inh,TCR act,WRN inhibitor,FEN1 inhibitor
COC(=O)CNC(=O)C1Cc2ccccc2CN1S(=O)(=O)c1ccc(F)cc1 (configuration not stated),-8%,-8%,6,0%,1%,20%
NC1=NC(=Nc2cccc(S(N)(=O)=O)c2)c2ccccc21,-21%,0%,0,-2%,4%,-1%
CC(=O)c1cccc(NC(=O)/C(=C\c2cccnc2)NC(=O)c2ccccc2)c1,0%,-1%,-7,-2%,12%,4%
COc1ccc(NC2CCCN(C(=O)CSc3ccccc3)C2)cc1OC (configuration not stated),9%,-8%,-3,-5%,?,5%
CCCSc1ncc(Cl)c(C(=O)Nc2ccc(S(=O)(=O)N(C)c3ccccc3)cc2)n1,17%,·,·,·,·,6%
Cc1ccc2c(c1)C(=O)C(=O)N2Cc1ccc(OC(C)C)cc1,?,·,·,·,·,-16%
O=c1c(-c2ccc(Cl)cc2)coc2c(CN3CCOCC3)c(O)ccc12,-3%,19µM*,-18,8%,1%,0%
CC(Sc1nnc(C(F)(F)F)n1C)C(=O)Nc1ccc(S(N)(=O)=O)cc1 (configuration not stated),-19%,30µM*,-2,-6%,10%,2%
S=c1nc(C2CCCCC2)[nH]c2ccccc12,-6%,-7%,14,-1%,-3%,-6%
COc1ccc(NC(=O)c2ccc(N3C(=O)C4CC=C(Cl)CC4C3=O)cc2)cc1 (configuration not stated),-19%,0%,-51*,·,-19%,9%
Cc1ccc(C)c(N(C)C(=O)CCNC(=O)Cn2cnc3ccccc3c2=O)c1,5%,·,·,·,·,-3%
COc1ccc(N(CC(=O)N/N=C/c2ccc3c(c2)OCO3)S(=O)(=O)c2ccc(NC(C)=O)cc2)cc1,-26%,27µM*,-21,4%,-7%,4%
Cc1nnsc1Sc1ccccc1,-14%,12µM*,0,0%,2%,16%
O=c1oc2ccccc2cc1-c1cn2cc(Cc3ccccc3F)sc2n1,6%,·,·,·,·,-2%
O=C(Nc1nnc2n1CCS2)c1ccc(F)cc1F,15%,·,·,·,·,2%
CCc1cccc(C)c1NC(=O)CCS(=O)(=O)c1ccc2c(c1)oc(=O)n2C,-12%,·,·,·,·,-1%
O=C(COc1ccccc1C(=O)Nc1cccnc1)Nc1ccc(Br)cc1,·,·,·,·,·,5%
N#Cc1ccc2sn(-c3ccccc3)c(=O)c2c1,·,2.7µM*,-108*,·,-6%,·
CCCN(CC1CCCO1)C(=O)CCc1nnc(CCc2ccc(OC)cc2)o1 (configuration not stated),?,13µM*,-20,0%,-4%,-8%
CN1C(=O)c2ccccc2C(C(=O)O)C1c1cccc(F)c1 (configuration not stated),4%,30µM*,5,5%,3%,-9%
CSc1ccc(C2CC(=O)Nc3c2c(=O)n(C)c(=O)n3C)cc1 (configuration not stated),?,27µM*,-5,3%,-1%,-3%
Cc1ccnc2cc(Cl)cc(Cl)c12,·,·,·,·,·,13%
COC(=O)c1ccc(CNC(=O)c2nc(Cn3nc(C)c(Br)c3C)no2)cc1,-3%,·,·,·,·,8%
CC(C)C[C@@H](CNCC(=O)[C@H](CC(C)C)NC(=O)c1[nH]cnc1C(=O)N[C@@H](C)CN)NC(=O)c1nc[nH]c1C(=O)N[C@@H](CC(C)C)C(=O)O,?,27µM*,?,-10%,4%,18%
